Source: PubChem BioAssay AID504697 (The Scripps Research Institute Molecular Screening Center, 2011)
A number with no mark means an inactive call. Activity calls are given as the source filed them.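 Rule for the calls: active = EC50 at or below 10 µM; inactive = EC50 above 10 µM.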

Assay: compound autofluorescence in calcium buffer – biochemical, fluorescence, no RTF in test wells, artefact control for cardiac thin filament activator project, dose response (AID 504697);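 note: emission near 535 nm under roughly 485 nm excitation as for IANBD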
Conditions: compound-only fluorescence in RTF assay buffer with Ca2+ (no RTF in test wells), artifact counterscreen

**Q.** For `O=C(/C=C/c1cn(CC(O)CN2CCCCC2)c2ccccc12)c1cccs1` (stereo unspecified), which EC50 is on record?
**A.** The EC50 was 34.6 µM.

**Q.** With `COc1ccc(OC)c(/C=C2\N=C(c3ccccc3)OC2=O)c1` as the compound, how does the EC50 read?
**A.** The EC50 was 1.71 µM (active).

**Q.** Which EC50 does the source give for `CCOC(=O)/C(=C\c1c[nH]c2ccccc12)NC(C)=O` here?
**A.** Its EC50 is greater than 71.4 µM.

**Q.** For `COc1cccc(CC(NC(C)=O)C(=O)NC2CCN(c3nc(C)cc(C)c3C#N)CC2)c1OC` (stereo unspecified), which EC50 is on record?
**A.** Its EC50 is greater than 71.5 µM.

**Q.** With `CCN1C(=O)/C(=C/N2CCc3ccccc32)SC1=S` as the compound, how does the EC50 read?
**A.** The EC50 was 10.1 µM.

**Q.** With `O=C(Nc1nc(-c2nc3ccccc3s2)cs1)C1COc2ccccc2O1` (stereo unspecified) as the compound, how does the EC50 read?
**A.** Its EC50 is greater than 71.5 µM.
